The text below walks through data of PubChem BioAssay (NCATS).

Inconclusive results are not listed. The source made the active and inactive calls. Calls come from the whole dose curve; as a rule, active = well fitted cell-killing curve with a large enough effect; inconclusive = small, poorly fitted or top-dose-only effect, or effect the other way; inactive = flat fitted curve, though single readings scatter.
% is set by controls: 0 for no effect and ±100 for the full control effect.

In this assay the test system is Tov-21-G. Nature of the assay: Primary qHTS to identify gynecologic anti-cancer compounds using libraries of approved drugs and bioactive compounds (AID 1345084). Note: nearly all actives have a fitted effect of over 55% in size. To be noted: Gynecologic cancer cell panel viability, ATPlite luminescence, 48 h; series mostly up to 57.5 µM; activity change, negative = cytotoxicity: at the top concentration. The procedure, abridged:
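Cytotoxicity screen measuring ATP content by luciferase luminescence. Each compound is applied at five concentrations for 48 h at 37 C with 5% CO2.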
On to `COc1ccc2nc(S(=O)Cc3ncc(C)c(OC)c3C)[nH]c2c1` (configuration not stated), for which the “activity change, negative = cytotoxicity” value is -7.95% (inactive).

Take `CCC(C)n1ncn(-c2ccc(N3CCN(c4ccc(OC[C@H]5CO[C@](Cn6cncn6)(c6ccc(Cl)cc6Cl)O5)cc4)CC3)cc2)c1=O` (some centres not stated): the Potency result was “inactive”.

On to `Cc1ccnc(NS(=O)(=O)c2ccc(NC(=O)Nc3ccc(S(=O)(=O)Nc4nccc(C)n4)cc3)cc2)n1`, for which the “activity change, negative = cytotoxicity” value is 5.16% (inactive).

For the compound `OC(CN1CCC(Cc2ccc(F)cc2)CC1)c1ccc(Cl)cc1` (configuration not stated), the “activity change, negative = cytotoxicity” value is -4.37% (inactive).

On to `NC(=O)c1cnccn1`, for which the “activity change, negative = cytotoxicity” value was 3.16% (inactive).

With `CC[C@@H](C)[C@H](NC(=O)[C@H](CC1CCCCC1)NC(=O)c1ccno1)C(=O)N1CCC2(CCc3ccccc32)CC1`, the “activity change, negative = cytotoxicity” value was 28.9% (inactive).

Take `Cc1ccc(N(CC2=NCCN2)c2cccc(O)c2)cc1`: the “activity change, negative = cytotoxicity” value was -20% (inactive).

On to `C[C@@H]1CN(Cc2ccc(F)cc2)[C@@H](C)CN1C(=O)c1cc2c(C(=O)C(=O)N(C)C)cn(C)c2cc1Cl`, for which the “activity change, negative = cytotoxicity” value is 0.491% (inactive).

`Cc1cn[nH]c1`: the “activity change, negative = cytotoxicity” value was -0.773% (inactive).

Take `Cc1n[nH]c(C)c1Cc1sc2c(c1C(=O)N1C[C@H](O)CO1)c(=O)n(C)c(=O)n2CC(C)C`: the “activity change, negative = cytotoxicity” value is -9.73% (inactive).

As to `CCCc1nn(C)c2c(=O)[nH]c(-c3cc(S(=O)(=O)N4CCN(C)CC4)ccc3OCC)nc12`, the Potency result was “inactive”.

As to `NNCCc1ccccc1`, the “activity change, negative = cytotoxicity” value was -4.66% (inactive).
